# Data published in ChEMBL document CHEMBL3988442, “University of Dundee, Small-Polar-MMV Screening Library” (2021).
# Hit rate of the full screen: of about 66,000 compounds, about 960 (1.5%) showed an effect of 50% or more. The sample as a whole holds a higher share of strong results than the screen did.
# System: Trypanosoma brucei
# Test: Trypanosoma brucei 72 hour study
# Assay type: functional, organism-based
# Parameters: scale not given: in the data most compounds retested in dose-response had high values
smiles,measurement,setting,value
Cl.Fc1ccc(-c2cnc(C3CCCN3)cn2)cc1 (configuration not stated),Percent Effect,"30.3 µM, […]",19.97%
CN1CCNC(Cc2ccc(-c3ccncc3)cc2)C1=O.Cl (configuration not stated),Percent Effect,"30.3 µM, […]",-41.95%
Cc1ccsc1C(=O)N1CCC2(CC(C(=O)N(C)C(C)C)=NO2)C1 (configuration not stated),Percent Effect,"30 µM, 30.03 µM",-54.71%
Cc1ccc(OCc2nnc(SCC3CCCN(C)C3)o2)cc1 (configuration not stated),Percent Effect,"30.3 µM, […]",-4.572%
CN1CCN(Cc2cnc3n2CCN(CCc2ccccc2)C3)CC1.O=C(O)C(F)(F)F.O=C(O)C(F)(F)F.O=C(O)C(F)(F)F,Percent Effect,"30.3 µM, […]",-12.43%
COc1cc2c(cc1CNC(Cc1cccs1)c1nccs1)OCO2.Cl (configuration not stated),Percent Effect,"30.3 µM, […]",-17.08%
O=C(CC1CC1)N1CCC2(CC1)CN(c1ncccn1)CCO2,Percent Effect,"30 µM, 30.03 µM",61.77%
COc1ccnc(NC(=O)c2cscn2)c1,Percent Effect,"30 µM, 30.03 µM",7.926%
c1ccc(N2CCC(c3ccncc3)CC2)cc1,Percent Effect,"30.3 µM, […]",0.5256%
CCN1CC[C@@]2(C(=O)Nc3ccccc3)CCN(S(C)(=O)=O)CC[C@@H]12.O=C(O)C(F)(F)F,Percent Effect,"30 µM, 30.03 µM",-16.54%
CC1=N[C@@]2(CC[C@@H]3CN(Cc4ccccc4C)C[C@@H]32)C(=O)N1CC1CC1.O=C(O)C(F)(F)F,Percent Effect,"30.3 µM, […]",-63.56%
COCCN1CCn2c(CN(C)C(C)C)cnc2C1.O=C(O)C(F)(F)F.O=C(O)C(F)(F)F,Percent Effect,"30.3 µM, […]",0.5782%
CCO[C@@H]1CO[C@@]2(CCN(Cc3ccc4c(c3)OCO4)C2)C1.O=C(O)C(F)(F)F,Percent Effect,"30.3 µM, […]",14.48%
c1ncn(CC2CCCN(Cc3noc(C4CC4)n3)C2)n1 (configuration not stated),Percent Effect,"30.3 µM, […]",-10.36%
Cc1cc(C)c2cc(CNCc3ccccc3)c3nn(C)c(=O)n3c2c1,Percent Effect,"30.3 µM, […]",17.22%
Cc1cc(-c2cnc(NCc3ccccn3)nc2C(C)C)on1,Percent Effect,"30.3 µM, […]",94.64%
O=C(CCSc1ccc(F)cc1)N1CCN(c2cnccn2)CC1,Percent Effect,"30 µM, 30.03 µM",-62.17%
COc1cc(CCC(=O)N2CCC(c3cc4ncccc4[nH]3)CC2)on1,Percent Effect,"30.3 µM, […]",13.01%
CC(Nc1c(F)cc(C#N)cc1F)c1cccc(S(N)(=O)=O)c1 (configuration not stated),Percent Effect,"30 µM, 30.03 µM",39.53%
Cc1cccc(CNC(=O)CNc2cc(CO)ccc2Cl)c1,Percent Effect,"30 µM, 30.03 µM",50.69%
CCc1nc(C)cc(N2CCCC(C(=O)c3ccc(OC)cc3C)C2)n1 (configuration not stated),Percent Effect,"30.3 µM, […]",68.93%
O=C(Nc1ccccc1)c1ccc2c(c1)C1(CCCCC1)CN2.O=C(O)C(F)(F)F,Percent Effect,"30.3 µM, […]",97.07%
Cc1ccc(CN2CCC3(CC2)C(=O)N(CC(C)C)CCN3C)s1.O=C(O)C(F)(F)F.O=C(O)C(F)(F)F,Percent Effect,"30.3 µM, […]",-75.61%
CCOCC1CN(Cc2nccs2)Cc2nn(CC3CC3)cc21.O=C(O)C(F)(F)F (configuration not stated),Percent Effect,"30 µM, 30.03 µM",-7.531%
CSCC[C@@H](CO)Nc1ccc(-c2nc(C3CC3)no2)cn1,Percent Effect,"30.3 µM, […]",19.73%
CNC(=O)CC1CCN(Cc2nc(-c3ccc(SC)cc3)oc2C)CC1,Percent Effect,"30.3 µM, […]",15.19%
O=C(O)C(F)(F)F.O=C(c1ccsc1)N1CCC2(CCN(Cc3ccccn3)C2=O)C1 (configuration not stated),Percent Effect,"30 µM, 30.03 µM",-3.251%
CO[C@H]1C[C@@H]2CN(C(=O)Cc3ccc(C)s3)C[C@@H]2C1,Percent Effect,"30.3 µM, […]",15.04%
CC(C)n1ccnc1C1CCCN(c2ccccn2)C1 (configuration not stated),Percent Effect,"30 µM, 30.03 µM",54.17%
Cc1cccc2c1cnn2CCCNC(=O)C1CC1,Percent Effect,"30.3 µM, […]",-16.1%
COc1cc(C(=O)N(Cc2ccco2)C2CC2)cc2c1OCCO2,Percent Effect,"30 µM, 30.03 µM",51.93%
CN(Cc1cccnc1)C1COC2(CCN(Cc3nccs3)CC2)C1.O=C(O)C(F)(F)F.O=C(O)C(F)(F)F.O=C(O)C(F)(F)F (configuration not stated),Percent Effect,"30.3 µM, […]",-7.601%
CCc1n[nH]c(C2CN(C(=O)c3cnc(C)cn3)CCO2)n1 (configuration not stated),Percent Effect,10 µM,-10.87%
Cc1noc(C)c1CN1CCN(CC2CC2)c2ncccc2C1.O=C(O)C(F)(F)F.O=C(O)C(F)(F)F,Percent Effect,"30 µM, 30.03 µM",-2.749%
CNC(=O)C1CCCCN1C(=O)C1CCN(S(C)(=O)=O)CC1 (configuration not stated),Percent Effect,"30.3 µM, […]",4.842%
Cc1nc(Nc2nncs2)cc(C2CNC2)n1.O=C(O)C(F)(F)F,Percent Effect,"30.3 µM, […]",-21.99%
CC(C)NC(=O)N1CCN(CCn2cccn2)c2ncccc2C1.O=C(O)C(F)(F)F,Percent Effect,"30.3 µM, […]",-82.31%
CN(C)CC(=O)N1CCCC2(CCN(c3ccccc3)C2=O)C1.O=C(O)C(F)(F)F (configuration not stated),Percent Effect,"30.3 µM, […]",-9.805%
Cc1noc(C)c1CN1C[C@H](OCc2ccncc2)[C@H]2OCCC[C@H]21.O=C(O)C(F)(F)F.O=C(O)C(F)(F)F,Percent Effect,"30 µM, 30.03 µM",3.056%
CN(C)C(=O)[C@@H]1C[C@@H]2[C@@H](CCN2Cc2nccs2)O1.O=C(O)C(F)(F)F,Percent Effect,"30.3 µM, […]",-77.1%
Cn1ccc(CN2CCCC23CCN(Cc2ccccc2F)CC3)n1.O=C(O)C(F)(F)F.O=C(O)C(F)(F)F,Percent Effect,"30.3 µM, […]",-74.92%
O=C(NC1CC1)N1CCOCC2(CCN(Cc3cccs3)C2)C1.O=C(O)C(F)(F)F (configuration not stated),Percent Effect,"30.3 µM, […]",-9.319%
Cl.c1nn(C2CCCCC2)cc1-c1cncn1CCCN1CCCCC1,Percent Effect,"30.3 µM, […]",-11.05%
Cc1cccc(C(=O)N2CCC3(CCN(c4cnn(C)c4)C3=O)C2)n1.O=C(O)C(F)(F)F (configuration not stated),Percent Effect,"30 µM, 30.03 µM",-10.65%
Cl.NC1CCc2nc(-c3cccnc3)nc(Nc3ccc(F)cc3)c2C1 (configuration not stated),Percent Effect,"30.3 µM, […]",100.3%
CC(O)CNc1nc(-c2cccnc2)nc2c1CCC2 (configuration not stated),Percent Effect,"30 µM, 30.03 µM",5.601%
c1cncc(-c2nc3c(c(NCC4(c5ccncc5)CC4)n2)CCC3)c1,Percent Effect,"30 µM, 30.03 µM",-5.668%
CCc1noc(CNc2nc(-c3cccnc3)nc3c2CCNCC3)n1,Percent Effect,"30.3 µM, […]",2.358%
CN(CC1CCCO1)c1nc(-c2cccnc2)nc2c1CCNCC2 (configuration not stated),Percent Effect,"30 µM, 30.03 µM",0.7603%
CN(C)c1cccc(C(=O)N2CCCC2c2ncc3c(n2)CCNC3)c1.Cl (configuration not stated),Percent Effect,"30.3 µM, […]",-32.8%
CNS(=O)(=O)c1ccc(CNC(=O)N2CCOC(C)C2)cc1 (configuration not stated),Percent Effect,"30.3 µM, […]",-5.397%
Cc1ccc2[nH]c(CNC(=O)C3CC4(CCNCC4)CN3C)nc2c1C (configuration not stated),Percent Effect,"30 µM, 30.03 µM",-11.35%
CN(Cc1cncnc1)[C@@H]1CN(C(=O)c2ccco2)[C@@H]2CCCO[C@H]12.O=C(O)C(F)(F)F,Percent Effect,"30.3 µM, […]",-35.75%
OCCN1CCC(c2csc(Nc3cnccn3)n2)CC1,Percent Effect,"30.3 µM, […]",6.088%
c1cnc(N2CCCC(c3csc(Nc4cnccn4)n3)C2)nc1 (configuration not stated),Percent Effect,"30.3 µM, […]",86.19%
Cc1nc(Nc2cnccn2)cc(C2CCN(c3ncccn3)C2)n1 (configuration not stated),Percent Effect,"30.3 µM, […]",26.81%
c1cnc(N2CCC(c3csc(Nc4cnccn4)n3)CC2)nc1,Percent Effect,"30.3 µM, […]",69.17%
NC(=O)CN1CCC(c2csc(Nc3cnccn3)n2)CC1,Percent Effect,"30.3 µM, […]",30.88%
CC(=O)N1CCCC1c1csc(Nc2cnccn2)n1 (configuration not stated),Percent Effect,"30 µM, 30.03 µM",-20%
CCC(=O)N1CCCC1c1csc(Nc2cnccn2)n1 (configuration not stated),Percent Effect,"30.3 µM, […]",65.49%
c1cnc(Nc2cncc(C3CCCN(c4ncccn4)C3)n2)nc1 (configuration not stated),Percent Effect,"30.3 µM, […]",-5.193%
COCC(=O)N1CCCC1c1csc(Nc2cnccn2)n1 (configuration not stated),Percent Effect,"30.3 µM, […]",22.69%
Cc1c[nH]nc1C1CCCN1Cc1nccn1C.O=CO (configuration not stated),Percent Effect,"30.3 µM, […]",-18.81%
CN1CCC(CN2CCC3(CCCN(Cc4ccoc4)C3)C2=O)CC1.O=C(O)C(F)(F)F.O=C(O)C(F)(F)F (configuration not stated),Percent Effect,"30.3 µM, […]",-15.67%
Cn1cc(-c2ncc3c(c2C(=O)O)CCN(Cc2ccco2)C3)cn1.O=C(O)C(F)(F)F,Percent Effect,"30.3 µM, […]",-50.82%
CN(C)C1CCC2(CCN(Cc3cccnc3)CC2)c2ccccc21.O=C(O)C(F)(F)F.O=C(O)C(F)(F)F.O=C(O)C(F)(F)F (configuration not stated),Percent Effect,"30.3 µM, […]",-21.62%
c1ccc(C2CCCN(c3ncnc4c3CCNC4)CC2)cc1 (configuration not stated),Percent Effect,"30.3 µM, […]",41.62%
c1cc(C2CCN(c3ncnc4c3CCNCC4)CC2)ccn1,Percent Effect,"30.3 µM, […]",2.643%
c1ccn2c(C3CCCN(c4ncnc5c4CCNC5)C3)nnc2c1 (configuration not stated),Percent Effect,"30 µM, 30.03 µM",-44.47%
c1ccc2c(c1)CN(c1ncnc3c1CCNC3)CCO2,Percent Effect,"30.3 µM, […]",5.814%
c1ccc(C2CCN(c3ncnc4c3CCNC4)CC2)cc1,Percent Effect,"30.3 µM, […]",50.1%
Clc1cccc(C2CCN(c3ncnc4c3CCNC4)C2)c1 (configuration not stated),Percent Effect,"30.3 µM, […]",68.15%
CCCC(=O)NC1CCN(c2ccccc2S(=O)(=O)CC)CC1,Percent Effect,"30.3 µM, […]",-21.44%
CCNc1ncc2c(n1)CN(c1ccc(CC)cc1)C2=O,Percent Effect,"30.3 µM, […]",-19.29%
COc1cccc(Cc2nc3c([nH]2)CC(C)(C)CNC3=O)c1OC,Percent Effect,"30 µM, 30.03 µM",5.431%
O=C1NCCN1C1CCN(Cc2nc(-c3ccccc3)no2)CC1,Percent Effect,"30.3 µM, […]",2.472%
same,Percent Effect,"10 mM, 10 mM as filed; unlikely as a test dose",-47.27%
O=C(c1ccco1)N1C[C@H]2CN(Cc3cccc(F)c3)C(=O)[C@H]2C1,Percent Effect,"30 µM, 30.03 µM",-14.72%
O=C(NC1CC1)N1C[C@H]2CN(Cc3cccc(F)c3)C(=O)[C@H]2C1,Percent Effect,"30 µM, 30.03 µM",59.25%
O=C(CO)N1C[C@H]2CN(Cc3cccc(F)c3)C(=O)[C@H]2C1,Percent Effect,"30 µM, 30.03 µM",-7.119%
O=C(O)C(F)(F)F.O=C(O)C(F)(F)F.c1csc(CN2CCOCC3(CCN(C4CCOCC4)C3)C2)c1 (configuration not stated),Percent Effect,"30 µM, 30.03 µM",45.09%
O=c1[nH]c2c(c(=O)n1C1CCCCC1)CCC2NCc1ccccc1 (configuration not stated),Percent Effect,"30 µM, 30.03 µM",-25.27%
CCn1nc(C)c2ncnc(NCCCn3ccnc3)c21,Percent Effect,"30.3 µM, […]",-35.88%
Cc1cccc(C)c1Oc1ncccc1CNC(=O)C1COC(=O)N1 (configuration not stated),Percent Effect,"30 µM, 30.03 µM",52.62%
COc1ccccc1Oc1ncccc1CNC(=O)C1COC(=O)N1 (configuration not stated),Percent Effect,"30 µM, 30.03 µM",-37.43%
Cc1ccc(Oc2ncccc2CNC(=O)C2COC(=O)N2)c(F)c1F (configuration not stated),Percent Effect,"30 µM, 30.03 µM",17.54%
O=C(O)C(F)(F)F.O=C(O)C(F)(F)F.O=C(O)C(F)(F)F.O=C(O)C(F)(F)F.c1ccc(CN2CCc3c(COCc4ccncc4)cncc3C2)nc1,Percent Effect,"30.3 µM, […]",-62.04%
